Here are results for 9 molecules from PubChem BioAssay (Tox21).

Values without a mark were called inactive. Records with an inconclusive call do not appear. Calls of active or inactive are those of the source. Unless noted, calls follow the shape of the dose curve; as a rule, active = well fitted curve in the direction sought with a large enough effect in the repeat runs; inconclusive = weak or mixed curves; inactive = no such curve, though single readings can be large; an effect the other way counts as inactive or inconclusive.

Experiment [1] is described as follows: qHTS assay to identify small molecule antagonists of the estrogen related receptor (ERR) signaling pathway from Tox21 library - cell viability counter screen (AID 1224834). Also: nearly all actives have a fitted effect of over 30% in size. Also: potency is read from the fitted curve at half-maximal effect. In a few lines: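 Viability readout (CellTiter-Fluor fluorescence, 30 min at 37 C) multiplexed with the ERR assay; cells treated 17.5 h at 37 C with compounds delivered in DMSO.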
The target in experiment [2] is Luciferin 4-monooxygenase (Photinus pyralis) (UniProt P08659). Briefly: qHTS assay to identify small molecule inhibitors of firefly luciferase (AID 1224835). Also: nearly all actives have a fitted effect of over 25% in size. Summed up: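 Biochemical qHTS: compounds run as interplate titrations against purified firefly enzyme, with D-luciferin and ATP each at its KM concentration. Light output recorded by CCD imaging.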
Luciferin 4-monooxygenase (Photinus pyralis), sequence (P08659 whole entry, looked up): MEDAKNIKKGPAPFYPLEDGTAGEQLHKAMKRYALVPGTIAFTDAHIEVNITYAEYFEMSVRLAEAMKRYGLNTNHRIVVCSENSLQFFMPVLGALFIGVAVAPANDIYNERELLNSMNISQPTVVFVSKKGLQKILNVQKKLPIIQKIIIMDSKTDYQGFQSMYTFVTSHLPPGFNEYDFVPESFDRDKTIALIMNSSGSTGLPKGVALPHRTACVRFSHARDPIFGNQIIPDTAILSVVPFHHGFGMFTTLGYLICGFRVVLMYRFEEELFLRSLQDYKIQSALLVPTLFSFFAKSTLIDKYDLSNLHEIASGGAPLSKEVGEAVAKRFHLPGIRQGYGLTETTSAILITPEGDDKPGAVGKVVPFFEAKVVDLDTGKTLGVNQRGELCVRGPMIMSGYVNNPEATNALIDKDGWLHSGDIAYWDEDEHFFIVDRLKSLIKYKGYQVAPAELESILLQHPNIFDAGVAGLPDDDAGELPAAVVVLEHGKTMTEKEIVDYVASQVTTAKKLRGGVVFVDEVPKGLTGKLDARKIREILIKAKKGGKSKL
A short description of experiment [3]: qHTS assay to identify small molecule agonists of the constitutive androstane receptor (CAR) signaling pathway - cell viability counter screen (AID 1224836). Also: nearly all actives have a fitted effect of over 45% in size. Summed up: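 HepG2-CYP2B6-hCAR, 2500 cells/well, 4 h pre-incubation; cpd 15 conc + PK11195 0.75 uM final; 23 h, 37 C/5% CO2; CellTiter-Fluor, fluorescence.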
For orientation: Quantitative high-throughput screening tests each substance at several concentrations.

Experiment [4] can be described thus: qHTS assay to identify small molecule antagonists of the constitutive androstane receptor (CAR) signaling pathway - cell viability counter screen (AID 1224837). Also: nearly all actives have a fitted effect of over 45% in size. Summed up: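 Fluorescence from CellTiter-Fluor served as the viability signal. Human hepatoma HepG2 cells stably bearing hCAR and CYP2B6-2.2kb received compound plus CITCO (50 nM final) for 23 hr.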
The target of experiment [5] is Nuclear receptor subfamily 1 group I member 3 (Homo sapiens) (UniProt Q14994). The experiment in a line: qHTS assay to identify small molecule antagonists of the constitutive androstane receptor (CAR) signaling pathway (AID 1224838).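 Also: HepG2 cells stably expressing hCAR with CYP2B6 luciferase reporter stimulated by CITCO; nearly all actives have a fitted effect of over 40% in size.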 In a few lines: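 Quantitative HTS in double-stable HepG2-CYP2B6-hCAR cells. After 4 h plating, cells get compound (15 concentrations) and CITCO at 50 nM final, incubate 24 h at 37 C, then ONE-Glo luminescence is read.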
Nuclear receptor subfamily 1 group I member 3 (Homo sapiens), sequence (Q14994 whole entry, looked up): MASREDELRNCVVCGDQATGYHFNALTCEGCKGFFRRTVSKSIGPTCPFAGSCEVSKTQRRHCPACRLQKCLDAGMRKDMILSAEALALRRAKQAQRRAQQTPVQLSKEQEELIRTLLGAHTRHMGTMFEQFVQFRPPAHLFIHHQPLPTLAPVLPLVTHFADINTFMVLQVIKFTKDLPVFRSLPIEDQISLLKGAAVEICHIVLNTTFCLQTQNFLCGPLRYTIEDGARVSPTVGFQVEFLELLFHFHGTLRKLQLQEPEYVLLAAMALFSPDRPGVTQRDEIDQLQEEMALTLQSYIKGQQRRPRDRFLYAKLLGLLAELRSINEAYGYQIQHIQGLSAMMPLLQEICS

Experiment [6] in a line: qHTS assay to identify small molecule antagonists of the estrogen related receptor signaling pathway with the pleiotropic PPARgamma coactivator (PGC) from Tox21 10K library - cell viability counter screen (AID 1224840; active = well fitted cell-killing curve with a large enough effect in the repeat runs, not every such curve was filed as active; also: nearly all actives have a fitted effect of over 40% in size). Summed up: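 Compounds in DMSO, alongside positive and negative controls, were pinned onto PGC/ERR cells (2,000 per well). Exposure lasted 17.5 hours at 37 C, followed by a 30-minute CellTiter-Fluor incubation and fluorescence reading.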

Experiment [7] can be described thus: qHTS assay to identify small molecule antagonists of the estrogen related receptor signaling pathway with the pleiotropic PPARgamma coactivator (PGC) from Tox21 10K library (AID 1224841; call rule not given here; also: actives are mostly falling curves and most rising ones were filed inactive; nearly all actives have a fitted effect of over 50% in size). Summed up: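 Compound exposure ran 18 hours at 37 C in PGC/ERR cells (2,000/well) that had first rested 6 hours in a 37 C/5% CO2 incubator. Luciferase activity was then detected with One-Glo after a 30-minute room-temperature step.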

Experiment [8] can be described thus: qHTS assay to identify small molecule agonists of the estrogen related receptor signaling pathway with the pleiotropic PPARgamma coactivator (PGC) from Tox21 10K library (AID 1224842). Also: nearly all actives have a fitted effect of over 15% in size. In a few lines:
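PGC/ERR reporter cell line, 2,000 cells per well, incubated 6 h at 37 C before 23 nL compound in DMSO was added. After 18 h at 37 C, One-Glo luminescence read following 30 min at room temperature.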

A short description of experiment [9]: qHTS assay to identify small molecule agonists of the hypoxia (HIF-1) signaling pathway - cell viability counter screen (AID 1224844; calls by dose curve; also: nearly all actives have a fitted effect of over 50% in size). Summed up: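 Luminescent ATP content (CellTiter-Glo, 30 min, room temperature) served as the viability measure in HRE-bla ME-180 cells exposed to compounds for 17 hrs in low-serum medium (0.5% dialyzed FBS).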
Experiment [10] is described as follows: qHTS assay to identify small molecule agonists of the hypoxia (HIF-1) signaling pathway (AID 1224846; active = well fitted activation curve with a large enough effect in the signal ratio in the repeat runs, not every such curve was filed as active; the % refers to the signal ratio). Summed up: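 Measured by blue/green FRET after loading CCF4-AM: beta-lactamase expressed from a hypoxia response element in ME-180 cells. Test agents were delivered in DMSO and left 17 hrs; cells had been plated 5 hrs earlier in low-serum (0.5% dialyzed FBS) medium.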

Experiment [11] can be described thus: qHTS assay to identify small molecule agonists of the estrogen related receptor (ERR) signaling pathway from Tox21 library (AID 1224849; calls by dose curve; also: nearly all actives have a fitted effect of over 15% in size). The settings on record: ERR reporter cell line, ONE-Glo luciferase, 18 h; at 92.4 µM (top of the series) unless noted. Summed up: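 We plated ERR reporter cells, waited 6 h, added compounds in DMSO by pin tool and incubated them 18 h at 37 C. ONE-Glo was then added and luminescence read after 30 min.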

Experiment [12] can be described thus: qHTS RealTime-Glo MT Cell Viability Assay in HepG2 cells - 24 hour (AID 1224867). Also: nearly all actives have a fitted effect of over 50% in size. Summed up:
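HepG2 suspension premixed with RealTime-Glo reagents is plated at 600 cells per well and left 5 h at 37 C/5% CO2. Compounds in DMSO then go in, and bioluminescence reflecting viable cell number is recorded over 40 h.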

Experiment [13] in a line: qHTS RealTime-Glo MT Cell Viability Assay in HEK293 cells - 32 hour (AID 1224868). Also: top concentration of the series differs between compounds; nearly all actives have a fitted effect of over 50% in size. Summed up:
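Reads taken at 0, 8, 16, 24, 32 and 40 h from the same wells. HEK293 cells (600/well) carried RealTime-Glo reagents from seeding, with compound added after a 5 h settle at 37 C.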

Experiment [14] can be described thus: A CellTox Green Cytotoxicity Assay to monitor cytotoxicity in HEK293 cells - 0 hour (AID 1224869). Also: nearly all actives have a fitted effect of over 50% in size. Summed up: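 Each value comes from one timepoint of a single continuous run in which HEK293 cells with CellTox Green were exposed to compound for up to 40 h at 37 C, dye fluorescence rising with cell death.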
Experiment [15] is described as follows: qHTS RealTime-Glo MT Cell Viability Assay in HepG2 cells - 40 hour (AID 1224870). Also: nearly all actives have a fitted effect of over 50% in size. In a few lines:
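HepG2 cells (600/well) mixed with RealTime-Glo MT reagent, settled 5 h at 37 C/5% CO2 before compound addition. Nonlytic NanoLuc luminescence from viable-cell prosubstrate reduction read repeatedly during 40 h treatment at 37 C.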

Experiment [16] concerns the target Nuclear receptor subfamily 1 group I member 3 (Homo sapiens) (UniProt Q14994). Briefly: qHTS assay to identify small molecule agonists of the constitutive androstane receptor (CAR) signaling pathway (AID 1224839). Also: nearly all actives have a fitted effect of over 15% in size. Also: potency is read from the fitted curve at half-maximal effect.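 As to activation: HepG2 cells stably carrying human CAR and a CYP2B6 luciferase reporter.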 In a few lines: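 HepG2-CYP2B6-hCAR cells, 2500/well, 4 h pre-incubation; compounds 15 conc.; PK11195 0.75 uM final; 24 h, 37 C/5% CO2; ONE-Glo luciferase read.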

Experiment [17] deals with Thyrotropin receptor (Homo sapiens) (UniProt P16473). Briefly: qHTS assay to identify small molecule agonists of the thyroid stimulating hormone receptor (TSHR) signaling pathway (AID 1224843; calls by dose curve; also: nearly all actives have a fitted effect of over 45% in size). Summed up:
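Steps: seed 800 TSHR-HEK293 cells per well; add test compound and hold 30 min at ambient temperature; dispense cAMP-d2 then anti-cAMP cryptate; incubate 1 h at ambient; measure fluorescence intensity.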

Experiment [18] is described as follows: qHTS assay to identify small molecule agonists of H2AX (AID 1224845; active = well fitted activation curve with a large enough effect in the signal ratio in the repeat runs, not every such curve was filed as active; the % refers to the signal ratio). In a few lines:
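Wild-type CHO-K1 cells, plated overnight, exposed 3hr at 37C to 15 concentrations (0.76% DMSO final). Lysed, then HTRF anti-pH2AX (S139) cryptate and anti-H2AX-d2 antibodies, 24 hr room temperature; 665/620 nm emission read.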

The nature of experiment [19]: qHTS assay to identify small molecule agonists of H2AX - cell viability counter screen (AID 1224847; calls by dose curve; also: top concentration of the series differs between compounds; nearly all actives have a fitted effect of over 30% in size). Summed up:
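Cells plated first: CHO-K1, 1000 per well in 10% FBS medium, incubated overnight at 37C. Then 15-point compound titration added (final DMSO 0.76%) for 3 hr. Finally CellTiter-Glo added and luminescence read.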

Experiment [20] in a line: qHTS assay to identify small molecule antagonists of the estrogen related receptor (ERR) signaling pathway from Tox21 library (AID 1224848). Also: nearly all actives have a fitted effect of over 50% in size. In a few lines:
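Luminescent reporter read-out (ONE-Glo) from NTP's ERR cell line after 18 h treatment at 37 C with DMSO-dissolved Tox21 compounds; cells pre-plated 6 h beforehand at 2,000 per well.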
% is scaled to controls: 0 for no effect and ±100 for the full control effect.

Thyrotropin receptor (Homo sapiens), sequence (P16473 whole entry, looked up): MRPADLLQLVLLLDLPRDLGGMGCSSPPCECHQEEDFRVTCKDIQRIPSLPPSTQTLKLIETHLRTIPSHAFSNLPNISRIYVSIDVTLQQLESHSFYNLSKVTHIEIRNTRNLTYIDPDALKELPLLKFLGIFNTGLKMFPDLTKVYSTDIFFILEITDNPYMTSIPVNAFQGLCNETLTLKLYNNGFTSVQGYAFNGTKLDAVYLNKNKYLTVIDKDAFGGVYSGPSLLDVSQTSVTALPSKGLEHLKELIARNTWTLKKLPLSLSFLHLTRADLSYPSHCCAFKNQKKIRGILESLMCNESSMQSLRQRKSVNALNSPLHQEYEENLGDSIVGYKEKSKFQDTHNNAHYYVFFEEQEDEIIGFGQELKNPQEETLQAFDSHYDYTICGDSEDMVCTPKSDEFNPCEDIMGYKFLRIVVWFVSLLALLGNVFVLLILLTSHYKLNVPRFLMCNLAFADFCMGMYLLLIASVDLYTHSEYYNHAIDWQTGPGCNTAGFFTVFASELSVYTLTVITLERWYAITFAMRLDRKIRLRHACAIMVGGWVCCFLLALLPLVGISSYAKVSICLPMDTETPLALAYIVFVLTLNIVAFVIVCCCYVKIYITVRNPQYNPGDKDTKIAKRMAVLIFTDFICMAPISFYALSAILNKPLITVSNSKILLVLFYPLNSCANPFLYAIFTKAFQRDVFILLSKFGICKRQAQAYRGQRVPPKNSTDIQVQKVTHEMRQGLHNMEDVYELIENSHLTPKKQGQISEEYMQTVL

For `CCOP(=S)(Oc1cnc(C(C)(C)C)nc1)OC(C)C` (configuration not stated), the Potency entry in [1], in experiment [2], in experiment [3], in experiment [4], in experiment [5] and in experiment [6] was “inactive” throughout. In addition, the Potency entry in experiment [7], in experiment [9], in experiment [12], in experiment [13], in experiment [14] and in [15] was “inactive” in each case. Also, the outcome in [8] and in [10] was inactive. For the same molecule, in [11], the activity change, positive = activation is -20.7%.

As for `CN1CCN(C(=O)O[C@H]2c3nccnc3C(=O)N2c2ccc(Cl)cn2)CC1`, the Potency entry in [1], in experiment [2], in [3], in [4], in [5] and in experiment [16] was “inactive” each time. Further, the Potency result in experiment [6], in [17], in [9], in [18], in [19] and in experiment [12] was “inactive” each time. The Potency result in experiment [13] and in experiment [15] was “inactive” each time.

In the case of `O=C1OC(CCN2CCCCC2)OC1(c1ccccc1)c1ccccc1` (configuration not stated), the Potency entry in experiment [1], in [2], in experiment [3], in experiment [4], in experiment [5] and in experiment [16] was “inactive” each time. In addition, the Potency result in [6], in experiment [17], in experiment [9], in [19], in [12] and in [14] was “inactive” throughout. For the same molecule, the Potency entry in experiment [15] is “inactive”. For the same molecule, the call in [10] was inactive.

For `Nc1cc(Cl)ccc1O`, the Potency in experiment [1] was 33.3 µM (active); in experiment [16], 52.7 µM (active). The Potency entry in [2], in [3], in experiment [4], in experiment [5], in [6] and in experiment [17] was “inactive” each time. Besides, the Potency entry in experiment [9], in experiment [19], in experiment [12], in [13], in experiment [14] and in experiment [15] was “inactive” throughout. For the same molecule, the call in [10] was inactive.

`CCC1(c2ccccc2)C(=O)N=C(O)NC1=O` (configuration not stated): the Potency result in experiment [1], in [2], in experiment [3], in [4], in experiment [5] and in [16] was “inactive” each time. Also, the Potency entry in experiment [6], in experiment [17], in experiment [9], in experiment [18], in experiment [19] and in experiment [12] was “inactive” each time. Moreover, the Potency entry in experiment [15] is “inactive”. The result in experiment [10] was inactive.

As to `OCCSCSCCO`, the Potency result in [1], in experiment [2], in experiment [3], in [4], in experiment [5] and in [16] was “inactive” in each case. Further, the Potency result in experiment [6], in [17], in experiment [9], in experiment [18], in [19] and in [12] was “inactive” each time. Also, in experiment [15], the Potency result was “inactive”. Moreover, in experiment [10], the call was inactive.

For `CCOP(=S)(OCC)SCSP(=S)(OCC)OCC`, the Potency result in experiment [1], in [2], in [3], in experiment [4], in experiment [5] and in experiment [6] was “inactive” each time. Besides, the Potency entry in [9], in experiment [19], in [12], in [14] and in experiment [15] was “inactive” in each case. For the same molecule, the Potency in experiment [16] was 27.3 µM (active). Moreover, the outcome in [10] was inactive.

With `CCN(CC)CCOC(=O)C(C)(c1ccccc1)c1ccccc1`, the Potency entry in [1], in [2], in experiment [3], in [4], in experiment [5] and in experiment [6] was “inactive” each time. Further, the Potency result in [7], in experiment [17], in experiment [9], in experiment [18], in [19] and in experiment [20] was “inactive” throughout. In addition, the Potency entry in experiment [12], in experiment [13], in [14] and in [15] was “inactive” in each case. For the same molecule, the molecule was classed as inactive in experiment [8] and in [10]. The activity change, positive = activation in [11] was 0.519% [at 42.5 µM].

Consider `Clc1cccc(N2CCNCC2)c1`, for which the Potency entry in experiment [1], in experiment [2], in [3], in experiment [4], in experiment [5] and in experiment [16] was “inactive” in each case. Further, the Potency result in experiment [6], in experiment [17], in experiment [9], in experiment [18], in experiment [19] and in experiment [12] was “inactive” throughout. The Potency result in [14] and in [15] was “inactive” throughout.
